# KB-3-1 cytotox = KB-3-1 parental cell cytotoxicity; KB-3-1 viability, CellTiter-Glo ATP luminescence, 72 h; Potency, µM (highest dose often 46.1 µM), most hits filed as cytotoxic; 1.4% of 400,000 active; also: nearly all actives have a fitted effect of over 60% in size
#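 Cytotoxicity measured as CellTiter-Glo luminescence after 72 h at 37 C. Compound titrations were pinned onto drug-naive KB-3-1 parental adenocarcinoma cells grown in DMEM with 10% FBS, and normalized data fitted to concentration-response curves.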
# HT1080 IDH1KD tx = toxicity to HT-1080 IDH1 knockdown cells (counter line); HT-1080 IDH1 knockdown viability, ATP luminescence, 48 h; Potency, µM (top dose mostly 46.1 µM), without a hit: top-dose activity, negative = toxicity, actives largely listed as cytotoxic; 2% of 360,000 active; AID 686971;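 also: 0% = DMSO wells and -100% = cell-free medium wells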
#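 Assay cells: HT-1080 with IDH1 knockdown, 750 per well, RPMI/5% FBS. Exposure: 48 h at 37 °C following 2 h pre-incubation. Read: CellTiter-Glo luminescence; fitted concentration-response, curve class assigned.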
# KB-V1 MDR tox = KB-V1 MDR subline cytotoxicity; KB-V1 MDR cells viability, CellTiter-Glo, 72 h; Potency, µM (top dose mostly 46.1 µM), hits mostly cytotoxic; 3.4% of 400,000 active; AID 1347076; also: nearly all actives have a fitted effect of over 60% in size
#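 Readout: CellTiter-Glo luminescence, 10 min after addition. Cells: KB-V1 MDR subline, 72 h at 37 degrees C with compound. Analysis: corrected, normalized data fitted to concentration-effect curves.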
# TDP1 cell noCPT = qHTS for Inhibitors of human tyrosyl-DNA phosphodiesterase 1 (TDP1): qHTS in cells in absence of CPT; DT40 Tdp1-/- hTDP1 cells, no CPT, ATP luminescence, 48 h; Potency, µM (doses to about 46.2 µM), inactives show top-dose activity change, negative = growth inhibition, actives largely listed as inhibitors; 15% of 420,000 active; AID 686978, 2013; also: nearly all actives have a fitted effect of over 55% in size
#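 Camptothecin absent (DMSO only). Human TDP1-complemented DT40 knockout cells, 400 cells/well, 37 °C for minimum 48 hr; ATP measured via CellTiter-Glo, 30 min dark incubation, luminescence.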
# HT1080-NT tox = kills 2HG-producing HT-1080-NT fibrosarcoma cells. HT-1080-NT fibrosarcoma viability, CellTiter-Glo ATP luminescence, 48 h. Potency, µM (titrated, usually from 46.1 µM), without a hit: at the highest dose activity, negative = less viability, most hits filed as cytotoxic. 1.6% of 360,000 active;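 also: NT is the 2HG producing partner of a matched IDH1 knockdown line; 0% = DMSO-treated cells and -100% = media-only wells without cells; nearly all actives have a fitted effect of over 55% in size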
#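 Viability by CellTiter-Glo luminescence after 48 h compound exposure at 37C of HT-1080-NT cells (750/well, RPMI, 5% FBS). % activity scaled between DMSO wells and medium-only wells, then curve-fitted and categorized by curve class.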
# TDP1 cell CPT = DT40-hTDP1 cell growth loss with CPT | chicken DT40 Tdp1-/-;hTDP1 cells + 20 nM CPT, ATP luminescence, 48 h | 12% of 420,000 active | Potency, µM (highest dose often 46.2 µM), inactives show at the highest dose activity change, negative = growth inhibition, actives largely listed as inhibitors | AID 686979; also: nearly all actives have a fitted effect of over 55% in size
#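 Cell growth measured by CellTiter-Glo luminescence after a minimum 48 h, 37 C compound exposure with 20 nM CPT in Tdp1-knockout DT40 cells stably expressing hTDP1, seeded 400/well; qHTS titration format.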
# * hit, by the source's call; i = inactive; ? = inconclusive; . = no result shown; [ ] = dose if it differs, or a comment. This is a sample that favours compounds with a hit; in the whole collection about 19% have one here. Calls follow the shape of the dose curve; as a rule, active = well fitted curve in the direction sought with a large enough effect; inconclusive = small, poorly fitted or top-dose-only effect, or another doubt; inactive = no such curve, though single readings can be large; an effect the other way counts as inactive or inconclusive. Unless noted, % is scaled to controls: 0 for no effect and ±100 for the full control effect; potency is read from the fitted curve at half-maximal effect.
SMILES,KB-3-1 cytotox,HT1080 IDH1KD tx,KB-V1 MDR tox,TDP1 cell noCPT,HT1080-NT tox,TDP1 cell CPT
CC(=O)O[C@H]1C2OC(=O)C(C)=C2[C@@H]2OC(=O)[C@]3(CCC4OC41C)OC23 (stereo not given in full),i,-6.9%,i,?,-0.5%,14.6µM*
CC(=O)Nc1ccc(S(=O)(=O)NCCc2ccc3c(c2)OCCO3)cc1,i,12.3%,i,1.3%,8.3%,-11.0%
O=C(O)/C=C/C(=O)NNC(=O)c1cccc(Br)c1,i,20.5%,i,?,20.6%,-23.0%
C[C@]12C(=O)N(c3ccc(Cl)cc3)C(=O)N1[C@H]1c3ccccc3OC[C@@H]1[C@H]2c1ccccc1,i,-19.1%,i,?,-13.0%,?
C=CCCCCCCCC(=O)OC,i,5.2%,i,16.1%,4.0%,0.4%
COC(=O)c1ccc(NC(=O)c2ccccc2N(C)S(=O)(=O)c2ccccc2)cc1,i,-16.8%,i,20.6µM*,-7.5%,?
COCCn1ccc2c(OCC(=O)NCCc3ccccc3)cccc2c1=O,i,-1.5%,i,?,1.4%,-20.3%
CCOC(=O)c1cn(Cc2cccc(Cl)c2)nn1,i,4.8%,i,-5.4%,6.4%,1.4%
C[n+]1cn(CC(O)COCc2ccccc2)c2ccccc21 (stereo not given),i,-6.1%,i,?,-8.0%,?
O=C1NC2=C(C(=O)CCC2)C(c2cccc([N+](=O)[O-])c2)N1 (stereo not given),i,18.0%,i,1.3%,2.9%,8.6%
Cc1cc(S(=O)(=O)Nc2ccc(C(=O)N3CCN(C(=O)c4ccco4)CC3)cc2)ccc1F,i,-26.5%,i,?,-13.8%,?
O=C(COc1ccccc1F)Nc1ccc(Cl)c(-c2nc3ccccc3[nH]2)c1,i,.,?,13µM*,.,?
CN(C)C1=NCCN1CCC1CCCCC1,i,1.1%,i,?,11.3%,11.6µM*
Cc1ccc(C2CC(c3ccccc3C)n3nc(N)nc3N2)cc1 (stereo not given),i,1.3%,?,2.4%,4.7%,-3.0%
Cn1c(=N)n(CC(=O)c2ccc(F)cc2)c2ccccc21,i,-17.4%,i,13µM*,-15.6%,16.4µM*
O=C(CNC(=O)c1ccccc1Br)Nc1cccc(S(=O)(=O)Nc2ccccc2Cl)c1,i,0.0%,i,-21.1%,6.2%,-8.1%
COc1ccc(OC)c(CCNC(=O)Cn2cccc2C(=O)c2ccccc2)c1,i,-0.2%,i,?,-2.8%,7.31µM*
CCOC(=O)Cc1csc(SCC(=O)Nc2oc(C)c3c(C)n[nH]c(=O)c23)n1,i,-5.9%,i,6.2%,-5.3%,5.4%
COc1ccccc1NC(=S)N(Cc1ccco1)Cc1cc2cc(C)c(C)cc2[nH]c1=O,?,7.31µM*,2.59µM*,5.17µM*,?,4.11µM*
O=C(NCCCN1CCOCC1)c1ccccc1N1C(=O)[C@@H]2Cc3c([nH]c4ccccc34)C(c3cccc(Cl)c3)N2C1=O (stereo not given in full),i,?,i,10.3µM*,?,9.2µM*
O=C(CSc1nnc(C2CC2)n1CC1CCCO1)Nc1ccccc1Cl (stereo not given),i,1.5%,i,2.5%,-7.8%,1.9%
COc1cccc(CSc2nc3cc4c(cc3cc2C)OCCO4)c1,?,-27.4%,?,29.1µM*,-15.6%,?
Oc1c(CN2CCc3ccccc3C2)cc(Cl)c2cccnc12,?,?,?,5.8µM*,?,5.8µM*
O=C(CCN1Cc2ccccc2OC(c2ccccc2F)C1)N1CCC(N2CCCC(O)C2)CC1 (stereo not given),.,.,.,-21.3%,.,2.0%[9.04 µM]
O=C(NC1CCN(Cc2ccccc2)CC1)c1c(Cl)cccc1Cl,i,-3.4%,i,-1.0%,-0.7%,4.3%
